Screens as filed in PubChem BioAssay.
Compounds with a hit are over-represented: about 7.3% of the library has one in this group of screens.
SMN2 splice up: qHTS Assay for Enhancers of SMN2 Splice Variant Expression; Potency, µM (series often up to 46.1 µM), for the others: at the top dose activity change, positive = activation, hits mostly activators; 210,000 tested, 2.8% active; HEK293 SMN2-luciferase splicing reporter, luminescence, 30-36 h; further: % of control where 0% means no effect; nearly all actives have a fitted effect of over 55% in size
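HEK293 cells carry an SMN2 minigene-luciferase reporter in which exon 7 inclusion puts luciferase in frame. Cells were seeded at 2000 cells/well, attached for 10-12 hours, then exposed to compounds for 30-36 hours at 37C before ONE-Glo luminescence.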
ELG1 genotoxic: qHTS screen for small molecules that induce genotoxicity in human embryonic kidney (HEK293T) cells expressing luciferase-tagged ELG1; 330,000 tested, 1.3% active; Potency, µM (series often up to 46 µM), for the others: at the top dose activity change, positive = activation, actives largely listed as activators; HEK293T ELG1-luciferase reporter, luminescence, 16 h; AID 504466, 2011; further: % of control where 0% means no effect; nearly all actives have a fitted effect of over 60% in size
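Luminescence read-out: rising ELG1-luciferase signal, reflecting elevated ELG1 protein under genetic stress, flags genotoxic compounds. Cells were treated for 16 hr at 37 °C before ONE-Glo detection.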
uPA generation: qHTS for Inhibitors of Cell Surface uPA Generation | Potency, µM (top dose mostly 38.3 µM), inactives show at the highest dose activity change, negative = inhibition, most hits filed as inhibitors | cell surface uPA generation assay, qHTS | 330,000 tested, 0.31% active | AID 540303, 2011; active means well fitted inhibition curve with a large enough effect; inconclusive means small, poorly fitted or top-dose-only effect; inactive means no such curve, though single readings can be large or run the other way; tested in mouse RAW 264.7 cells; further: on the % scale 0 is the no-effect control and ±100 the full control effect; nearly all actives have a fitted effect of over 55% in size
NPC1 promoter act: qHTS Assay for NPC1 Promoter Activators; Potency, µM (highest dose often 9.22 µM), without a hit: at the top dose activation, most hits filed as activators; 320,000 tested, 2.4% active; Huh7 NPC1 promoter luciferase reporter, 24 h; AID 485313, 2010; further: % of control where 0% means no effect; nearly all actives have a fitted effect of over 60% in size
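Huh7 cells stably carrying NPC1 promoter–luciferase, plated in Opti-MEM with 10% FBS for 2 h, were exposed to compound in DMSO for 24 h at 37 °C; luciferase reagent was added for 10 min and luminescence read.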
Rab9 promoter act: qHTS Assay for Rab9 Promoter Activators. 320,000 tested, 2.8% active. Potency, µM (titrated, usually from 9.22 µM), for inactives: top-dose activation, negative = inhibition, usual class: activators. Huh7 Rab9 promoter-luciferase reporter, luminescence, 24 h; further: % of control where 0% means no effect; nearly all actives have a fitted effect of over 60% in size
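Huh7 cells stably carrying Rab9 promoter–luciferase reporter, plated 1500 cells/well, compound added after 2 h and incubated 24 h at 37 °C; luciferase luminescence then read after 10 min with detection reagent.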
FLuc modulator: qHTS profiling assay for firefly luciferase inhibitor/activator using purifed enzyme and Km concentrations of substrates (counterscreen for miR-21 project); Luciferin 4-monooxygenase (Photinus pyralis), P08659; 360,000 tested, 6.9% active; Potency, µM (series often up to 57.5 µM), without a hit: at the top dose activity change, negative = inhibition, most hits filed as inhibitors; purified FLuc, Km substrates, luminescence inhibition;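 further: plate controls were vehicle for no effect and reference inhibitor for full effect; nearly all actives have a fitted effect of over 55% in size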
Target sequence (P08659 whole entry, looked up): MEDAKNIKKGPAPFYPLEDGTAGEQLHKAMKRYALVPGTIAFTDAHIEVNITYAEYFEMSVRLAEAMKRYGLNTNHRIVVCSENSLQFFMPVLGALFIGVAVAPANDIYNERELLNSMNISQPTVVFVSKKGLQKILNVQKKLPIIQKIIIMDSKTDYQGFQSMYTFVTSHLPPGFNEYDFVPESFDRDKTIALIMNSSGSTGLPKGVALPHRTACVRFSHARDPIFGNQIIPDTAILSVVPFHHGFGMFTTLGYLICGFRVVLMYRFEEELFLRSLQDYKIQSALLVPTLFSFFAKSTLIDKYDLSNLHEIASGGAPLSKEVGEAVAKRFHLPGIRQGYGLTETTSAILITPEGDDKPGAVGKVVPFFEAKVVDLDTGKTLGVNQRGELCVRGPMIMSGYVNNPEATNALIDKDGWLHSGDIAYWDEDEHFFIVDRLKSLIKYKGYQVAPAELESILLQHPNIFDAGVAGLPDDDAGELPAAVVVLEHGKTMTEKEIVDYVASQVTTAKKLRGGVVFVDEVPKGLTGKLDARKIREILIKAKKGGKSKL
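Biochemical qHTS of compounds, final roughly 60 µM downward over six points, against 10 nM purified firefly luciferase using Km concentrations of substrates (10 uM D-luciferin, 10 uM ATP) in Tris acetate pH 7.5 buffer; luminescence output.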
* hit, by the source's call; ? = inconclusive; nt = no result given; [ ] = another dose, or the depositor's remark. Unless noted, the call rests on the fitted dose curve; in most records, active means well fitted curve in the direction sought with a large enough effect; inconclusive means small, poorly fitted or top-dose-only effect, or another doubt; inactive means no such curve, though single readings can be large; an effect the other way counts as inactive or inconclusive. Potency means the concentration at half of the fitted maximal effect.

SMILES	SMN2 splice up	ELG1 genotoxic	uPA generation	NPC1 promoter act	Rab9 promoter act	FLuc modulator
CCOC(=O)c1cc(-c2ccc(OC)cc2)nn1Cc1ccccc1	20%	nt	nt	nt	nt	7.6µM*
C=CCn1c(C)nc2c(sc3nc4c(cc32)COC(C)(C)C4)c1=O	nt	?	-7%	1.8µM*	2µM*	11µM*
O=c1oc2ccc3ccccc3c2cc1-c1nc2ccccc2o1	nt	nt	-1%	nt	nt	nt
COc1ccc(N=CC2=C(O)c3ccccc3C2=O)c(OC)c1	-60%	0.065µM*	-12%	?	0.71µM*	0.076µM*
O=C(COc1ccccc1Cl)Nc1cc(NC(=O)COc2ccccc2Cl)cc(C(=O)O)c1	nt	?	3%	?	4µM*	?
CN1CCSc2ccc(C(=O)Nc3cccc(F)c3)cc21	nt	2.1µM*	0%	1.4µM*	1µM*	1.7µM*
Cc1ccc2nc(-c3sc4nc(C)cc(C)c4c3N)[nH]c2c1	2.5µM*	?	-10%	21%	?	0.34µM*
O=C(O)c1cccc(N/N=C/c2cc(Br)cc(Br)c2O)c1	4%[1.84 µM]	?	-3%	?	2.8µM*	24µM*
CCc1ccc(NC(=O)CN2C(=O)C3CCCN3c3ccc(S(=O)(=O)N(CC)CC)cc32)cc1 (configuration not stated)	nt	nt	nt	nt	nt	-15%
CCOc1cc2[nH]c(=O)n(Cc3ccc(C(=O)N4CCN(c5cccc(Cl)c5)CC4)cc3)c(=O)c2cc1OCC	nt	nt	nt	nt	nt	-7%
O=C(Nc1cccc(F)c1)N1CCCC2(CCN(S(=O)(=O)c3ccccc3)CC2)C1	0%	nt	nt	nt	nt	nt
O=C(/C=C/NNC(=O)c1ccccc1)c1ccc(Br)cc1	4%	?	-9%	7%	0%	27µM*
O=C(Oc1ccc(-c2cn3c(n2)SCC3)cc1)c1ccccc1	?	18µM*	?	0%	1%	?
COc1ccc(-c2cc(C(=O)O)c(C)o2)cc1OC	0.63µM*	?	-2%	?	0.32µM*	1.7µM*
O=C(NNC1=C(C(=O)C(F)(F)F)CCC1)c1ccccc1O	-24%	-24%	4%	13%	26%	27µM*
Fc1cc(F)c2nc(N3CCCCC3)sc2c1	?	?	1%	?	27%	15µM*
O=C(Nc1ncc(Cc2ccccc2)s1)c1cccs1	4.5µM*	?	-7%	1.3µM*	0.5µM*	1.1µM*
O=C(Nc1ccccc1)c1ccc(-c2ccc(Br)cc2)o1	?	?	-10%	19%	0%	6µM*
CCc1ccc2c(c1)NC(c1cccnc1)=NC(c1ccc(C(C)(C)C)cc1)=N2	2%	nt	nt	nt	nt	-10%
CCCc1ccc2oc(C(=O)NCCc3nc(C(=O)OCC)cs3)c(C)c2c1	nt	14%	-2%	4µM*	2µM*	13µM*
COc1ccccc1-c1nc(-c2ccncc2)no1	13µM*	?	-2%	2µM*	2µM*	6.7µM*
Cc1ccc(CNC(=O)Cn2c(=O)n(-c3ccc(C)cc3)c(=O)c3c2c2cc(C)ccc2n3C)cc1	nt	nt	nt	nt	nt	-7%
COC(=O)c1ccc2[nH]c(C)cc(=O)c2c1	-11%	-3%	4%	-3%	-3%	4%
O=C(CNc1ccccc1)N/N=C/c1cn(-c2ccccc2)nc1-c1ccccc1	-16%	-4%	1%	-4%	11%	-4%
CCCC1CCC(c2nc(-c3cccnc3)no2)CC1 (configuration not stated)	-3%	15%	5%	24%	?	24µM*
SMILES	SMN2 splice up	ELG1 genotoxic	uPA generation	NPC1 promoter act	Rab9 promoter act	FLuc modulator
Cc1nc(NC(C)c2ccccc2)c2c3c(sc2n1)CCC3 (configuration not stated)	-36%	-2%	-5%	-1%	1%	1%
COc1cccc(-c2nc(-c3cccs3)no2)c1	nt	?	-7%	2.8µM*	2.5µM*	0.27µM*
COc1c(C=O)c(=O)[nH]c2c(OC)cccc12	11%	nt	nt	nt	nt	nt
Cc1ccc(Cn2c(C(C)NC(=O)c3ccccc3)nc3ccccc32)cc1 (configuration not stated)	nt	nt	nt	nt	nt	-4%
CN(C)S(=O)(=O)c1ccc(SCC(=O)Nc2ccc3c(c2)OCCO3)nc1	nt	1%	0%	11%	-1%	21µM*
O=C1CC(c2ccc(F)cc2)Sc2nc(-c3ccccc3)c(-c3ccccc3)n21 (configuration not stated)	-17%	0%	0%	-2%	-4%	0%
Cc1c(C(=O)Nc2ccc(Cl)cc2)c2ccccn2c1C(=O)c1ccc(F)cc1	-12%	0%	1%	-1%	2%	-9%
CC(=O)Nc1cnc(NC(=O)c2cccc(F)c2)cc1C	11µM*	15µM*	1%	1.6µM*	2.8µM*	30µM*
COc1ccc(C(=O)CSc2ccc(-c3ccccc3)nn2)cc1	11%	-1%	7%	0%	-5%	-16%
Cc1ccccc1CN1C(=O)c2ccccc2Sc2ccc(C(=O)NC3CCCC3)cc21	nt	nt	nt	nt	nt	4%
CC(=O)Nc1ccc2c(c1)nc1n2CCN(C2CCCCC2)C1	13µM*	?	-3%	3.5µM*	2µM*	24µM*
CCN(C(=O)CSc1cccc[n+]1[O-])C1CCCCC1	nt	0%	22%	nt	nt	nt
CN(C)c1ccc(C(=O)Nc2cccc(-c3nc4cccnc4s3)c2)cc1	nt	nt	nt	nt	nt	2%
Cc1cc(NC2CCCC2)n2ncc(-c3ccccc3)c2n1	nt	0.16µM*	-12%	?	?	0.21µM*
CCOC(=O)N1CCN(c2c(NCc3ccc(Cl)cc3)c(=O)c2=O)CC1	-14%	27%	2.8µM*	-21%	-7%	4%
Cc1ccc(SCc2ccc(C(=O)Nc3nccs3)o2)cc1	nt	8%	-6%	?	?	15µM*
Cc1ccc(-c2nc3ccccc3s2)cc1NC(=S)NC(=O)c1ccccc1	-6%	?	-5%	12%	12%	9.5µM*
CCOc1ccc(C(=O)N2CCC(c3nnc(-c4ccccc4OC)o3)CC2)cc1	-12%	nt	nt	nt	nt	-9%
COc1ccc(-c2cnc(-c3cccnc3)o2)cc1	11µM*	nt	nt	nt	nt	nt
COc1cc(/C=C2\SC(=S)N(Nc3ncc(C(F)(F)F)cc3Cl)C2=O)ccc1O	-3%	7%	0%	-1%	-3%	8.5µM*
O=C(Nc1nnc(C(F)(F)F)s1)c1c(F)cccc1F	nt	-7%	-12%	12%	5%	?
